Source: PubChem (National Center for Advancing Translational Sciences (NCATS))
BAZ2B block – blocks human BAZ2B | Potency, µM (titrated, usually from 114 µM), without a hit: top-dose activity change, negative = inhibition, actives largely listed as inhibitors | Q9UIF8 | AlphaScreen BAZ2B-H3K14Ac peptide displacement | AID 504333 | 4.4% of 360,000 active; further: on the % scale 0 is the no-effect control and ±100 the full control effect; nearly all actives have a fitted effect of over 60% in size
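Inhibition is scored as reduced AlphaScreen emission. The BAZ2B/b-H3(5-23)K14Ac complex (50 nM each) in PBS pH 7.4, 0.01% Tween-20 meets compound (up to 110 uM) for 30 min at RT before bead addition.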
G9a inh – G9a (human) methyltransferase inhibition; G9a H3K9 monomethylation, AlphaScreen, 2 h; Potency, µM (top dose mostly 102 µM), for inactives: top-dose activity, negative = inhibition, usual class: inhibitors; 8.8% of 350,000 active; AID 504332; further: on the % scale 0 is the no-effect control and ±100 the full control effect; nearly all actives have a fitted effect of over 75% in size
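Readings reflect AlphaScreen signal from monomethyl-H3K9 antibody detection. HMT at 20 nM; substrate b-H3K9 500 nM; cofactor SAM 20 uM; 2 h RT reaction; compounds tested as titrations in qHTS with 15 min preincubation.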
HP1b binding inh – blocks HP1-beta chromodomain binding to methylated histone tails. P83916. AlphaScreen HP1-beta / biotin-H3K9me3 peptide binding. Potency, µM (doses to about 114 µM), for inactives: top-dose activity change, negative = inhibition, most hits filed as inhibitors. 0.56% of 390,000 active. AID 540317; further: nearly all actives have a fitted effect of over 70% in size
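Compound inhibition of the preformed complex between 50 nM HP1-beta and 50 nM biotinylated H3K9me3 peptide was read by AlphaScreen. Buffer was PBS pH 7.4 with 0.01% Tween-20. Incubations ran 30 min at room temperature, with 10 ug/mL donor/acceptor beads.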
JMJD2A Tudor – inhibitors of human JMJD2A Tudor domain. O75164. AlphaScreen JMJD2A-Tudor / H3K4me3 peptide binding. Potency, µM (titrated, usually from 114 µM), without a hit: at the highest dose activity change, negative = inhibition, hits mostly inhibitors. 4.4% of 390,000 active; further: on the % scale 0 is the no-effect control and ±100 the full control effect; nearly all actives have a fitted effect of over 50% in size
Target sequence (O75164 whole entry, looked up, the tested form may be a part): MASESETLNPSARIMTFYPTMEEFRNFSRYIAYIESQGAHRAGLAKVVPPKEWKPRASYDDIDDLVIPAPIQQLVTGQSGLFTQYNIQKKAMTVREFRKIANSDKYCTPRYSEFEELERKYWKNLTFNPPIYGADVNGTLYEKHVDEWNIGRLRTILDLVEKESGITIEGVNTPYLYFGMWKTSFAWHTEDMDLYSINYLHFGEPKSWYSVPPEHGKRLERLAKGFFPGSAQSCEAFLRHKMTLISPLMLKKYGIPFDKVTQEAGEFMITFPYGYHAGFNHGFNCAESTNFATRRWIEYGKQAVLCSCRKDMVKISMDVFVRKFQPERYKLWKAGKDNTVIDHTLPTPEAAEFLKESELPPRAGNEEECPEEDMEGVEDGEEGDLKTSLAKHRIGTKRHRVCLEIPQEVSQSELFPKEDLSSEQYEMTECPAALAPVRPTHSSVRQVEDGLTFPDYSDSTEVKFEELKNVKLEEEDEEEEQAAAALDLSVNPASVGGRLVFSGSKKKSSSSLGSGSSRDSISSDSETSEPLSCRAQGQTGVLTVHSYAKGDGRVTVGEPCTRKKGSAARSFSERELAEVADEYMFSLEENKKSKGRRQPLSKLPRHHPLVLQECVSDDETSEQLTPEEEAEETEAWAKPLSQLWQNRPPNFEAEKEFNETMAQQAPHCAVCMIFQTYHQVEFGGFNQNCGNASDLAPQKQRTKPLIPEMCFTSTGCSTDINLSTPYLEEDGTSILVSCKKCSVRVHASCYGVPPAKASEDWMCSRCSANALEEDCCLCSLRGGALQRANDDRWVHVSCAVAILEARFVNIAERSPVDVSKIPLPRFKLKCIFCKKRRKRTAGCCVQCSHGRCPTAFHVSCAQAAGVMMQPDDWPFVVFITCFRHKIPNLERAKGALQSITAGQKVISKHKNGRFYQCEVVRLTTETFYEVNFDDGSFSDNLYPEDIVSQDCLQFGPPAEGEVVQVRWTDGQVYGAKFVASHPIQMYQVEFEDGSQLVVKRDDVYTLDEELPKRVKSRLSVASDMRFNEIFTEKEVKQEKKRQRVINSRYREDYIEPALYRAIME
PLK1 PBD block – PLK1 (human) polo-box domain binding inhibition. P53350. Plk1 PBD binding of FITC phosphopeptide, fluorescence polarization. Potency, µM, without a hit: max response, negative = inhibition, usual class: inhibitors. 2.8% of 360,000 active. AID 720504; further: series mostly up to about 57 µM; on the % scale 0 is the no-effect control and ±100 the full control effect; nearly all actives have a fitted effect of over 65% in size
VDR inhibitor – inhibitors of human vitamin D receptor. P11473. VDR-SRC2-3 peptide fluorescence polarization, 2 h. Potency, µM, for inactives: max response, negative = inhibition, actives largely listed as inhibitors. 0.93% of 400,000 active; further: on the % scale 0 is the no-effect control and ±100 the full control effect
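Measured by FP: displacement of SRC2-3 coactivator peptide from VDR by library compounds, following a two-hour ambient incubation.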
* = called active by the depositor; ? = inconclusive; . = no result given; ! = a repeat was not active; [ ] = another dose, or the depositor's remark. Rows were chosen to be rich in hits. Some 11% of all compounds tested hit in one or more screens of this group. The call rests on the fitted dose curve; in most records, active means well fitted curve in the direction sought with a large enough effect; inconclusive means small, poorly fitted or top-dose-only effect, or another doubt; inactive means no such curve, though single readings can be large; an effect the other way counts as inactive or inconclusive. Potency means the concentration at half of the fitted maximal effect.

SMILES	BAZ2B block	G9a inh	HP1b binding inh	JMJD2A Tudor	PLK1 PBD block	VDR inhibitor
COc1ccc2cc1Oc1ccc(cc1)C[C@H]1c3cc(c(OC)cc3CCN1C)Oc1c(OC)c(OC)cc3c1[C@H](C2)N(C)CC3	-32%	-37%[59 µM]	-22%	50µM*	-9%	-5%
CCN(CC)P(=O)(Nc1ccc(Br)cc1)c1c(C)nn(CCC#N)c1NC(=O)c1ccc(Cl)cc1 (centres undefined)	20%	-1%[12.7 µM]	15%	-8%	-9%	21%
COc1ccc(N(C)C(=O)Cn2c(=O)oc3ccccc32)c(OC)c1	-2%	45µM*	?	0%	-10%	-7%
CCOc1ccc(C(C)=O)cc1Cc1c(O)[nH]c(=S)[nH]c1=O	4%	.	?	89µM*	30µM*	?
CC(=O)Nc1ccc(NC(=O)Oc2ccccc2)cc1	-21%	?	9%	-13%	-23%	-1%
COc1ccc(-n2c(O)c(/C=C3\C=Nc4ccccc43)c(=O)[nH]c2=O)cc1	?	.	40%	-13%	-10%	-3%
Clc1ccccc1Cl	.	21%[59 µM]	.	.	.	3%
CC(CNC(=O)c1cccnc1)NC(=O)c1cccnc1 (centres undefined)	.	?	.	.	.	10%
O=C(Nc1ccc2oc(-c3cccnc3)nc2c1)c1ccc(-c2cccc(Cl)c2)o1	56µM*	?	?	79µM*	.	-17%
CCOC(=O)[C@]12Cc3cc(Cl)ccc3[C@H]1N(Cc1ccccc1)C(=O)c1cc(OC)ccc12	.	.	.	.	11µM*	.
O=c1n(Cl)c(=O)n(Cl)c(=O)n1Cl	.	13µM*	.	.	.	2%
CCCCn1c(N)c(C(=O)NCCN2CCOCC2)c2nc3ccccc3nc21	19%	65%[59 µM]	86%	21%	-8%	-7%
COc1ccc(C(C)=O)cc1CN1CC=C(c2ccccc2)CC1	50µM*	13µM*	79µM*	45µM*	0%	-7%
CCOc1ccc(C(=O)OC2CC3CCC(C2)N3C)cc1 (centres undefined)	-18%	-1%	29%	-18%	-1%	-6%
CC1CCCCN1C(=O)Cn1cc(C=C2C(=O)N(C)C(=O)N(C)C2=O)c2ccccc21 (centres undefined)	-16%	?	20%	-12%	17µM*	-9%
COc1ccc2c(c1)c(CCN)c(C)n2Cc1ccccc1	?	40µM*	?	?	-5%	13%
COc1cc(CN2CC3CC(C2)c2cccc(=O)n2C3)cc(OC)c1OC (centres undefined)	79µM*	-11%[12.7 µM]	2%	-28%	1%	2%
Cc1ccc(-n2nc3c(=O)n(CC(=O)Nc4ccccc4F)nc(C)c3c2C)c(C)c1	-2%	-5%[59 µM]	40%	-15%	.	7%
CCOC(=O)[C@]12Cc3cc4ccccc4cc3[C@H]1N(Cc1ccccc1)C(=O)c1ccccc12	.	.	.	.	12µM*	.
COc1ccc(N=C(C)c2c(O)[nH]c(=O)[nH]c2=O)cc1	-22%	-11%[59 µM]	44%	-3%	0%	8%
O=Cc1ccco1	.	14%[59 µM]	.	.	.	-1%
COc1cc2c3cc1Oc1cc(ccc1O)C[C@@H]1c4c(cc(OC)c(O)c4Oc4ccc(cc4)C[C@H]3N(C)CC2)CCN1C	45µM*	?	-6%	?	-8%	-13%
O=C(CN1CCCCC1)c1ccc2c(c1)OCO2	-5%	?	31%	-14%	-5%	0%
COc1ccc(C(C)=O)cc1Cc1c(O)[nH]c(=S)[nH]c1=O	-18%	8.9µM*	-7%	?	?	?
O=C(CCC1N=C2c3ccccc3N=C(SCc3cccc(Cl)c3)N2C1=O)N1CCN(c2ccccc2)CC1 (centres undefined)	-27%	?	15%	-31%	.	-18%
SMILES	BAZ2B block	G9a inh	HP1b binding inh	JMJD2A Tudor	PLK1 PBD block	VDR inhibitor
COc1ccccc1CN1CC[C@@]2(CCCN(C(=O)Oc3ccccc3)C2)C1	.	6%[12.7 µM]	.	.	.	0%
CCOC(=O)[C@]12Cc3cc(OC)ccc3[C@H]1N(CCC(=O)OC)C(=O)c1cc(OC)ccc12	.	.	.	.	13µM*	.
CCOC(=O)C1CCN(/C=C2\C(=O)NC(=S)N(CC)C2=O)CC1	-1%	-7%	67%	-12%	1%	0%
Cn1c(O)c(C(=Nc2ccccc2)SCc2ccc(Cl)cc2)c(=O)n(C)c1=O	?	?	60%	?	27µM*	?
C=CCN1C[C@H](C)N([C@H](c2ccc(C(=O)N(CC)CC)cc2)c2cccc(O)c2)C[C@H]1C	.	.	.	.	.	11%
CC(C)c1ccc2oc(-c3ccc(NC(=O)c4cc5ccccc5o4)cc3)nc2c1	6%	4%[59 µM]	36%	9%	.	10%
C[C@@H](Cc1ccccc1)NCCC(c1ccccc1)c1ccccc1	.	-23%[5.15 µM]	.	.	.	9%
c1ccc(C(c2ccccc2)N2CCN(c3ccc4ccccc4n3)CC2)cc1	-5%	9%	106%	35%	-1%	16%
N.N.N.N.N.N.N.N.N.N.N.N.N.N.O.O.[Cl-].[Cl-].[Cl-].[Cl-].[Cl-].[Cl-].[Ru].[Ru].[Ru]	.	3.2µM*	.	.	.	.
CC(C)C1C(=O)N2CCC[C@H]2[C@]2(O)O[C@](NC(=O)[C@@H]3C=C4c5cccc6[nH]cc(c56)C[C@H]4N(C)C3)(C(C)C)C(=O)N12 (some centres undefined)	.	-33%[59 µM]	.	.	.	45µM*
CCOC(=O)C1CCN(/C=C2/C(=O)NC(=S)N(c3cccc(OC)c3)C2=O)CC1	-3%	22µM*	35%	-9%	-13%	-20%
COC(=O)Cn1cc(C=C2C(=O)N(C)C(=O)N(C)C2=O)c2ccccc21	-8%	.	35%	-6%	?	-17%
COC(=O)c1ccc(COC(=O)c2nn(C)c(=O)c3ccccc23)cc1	-29%	-8%	56%	3%	-5%	-9%
CCCN1CCC[C@@H]2Cc3nc(N)ncc3C[C@H]21	.	11µM*!	24%	-30%	-6%	-4%
Cc1ccccc1NC(=O)Oc1cccc(OC(=O)c2ccccc2)c1	-2%	26%	62%	-11%	8%	-18%
O=C1NC(=O)N(c2ccccc2)C(=O)/C1=C\c1ccc([N+](=O)[O-])o1	40µM*	13µM*	.	.	.	.
O=C1NC(=O)C(=C/C=C/c2coc3ccc(Br)cc3c2=O)C(=O)N1	-34%	8.9µM*	.	.	.	.
CC(C)N1C(=O)c2ccccc2NS1(=O)=O	.	.	.	.	.	-7%
